Reference: the supplement of paper PMC8975748
Where a name gives a salt, the structure may show the parent alone. ± gives the standard deviation of the averaged measurements.

How the values were obtained:
[1] = test system: Saccharomyces cerevisiae BY4741 SeMeCo community; test: mean cell size (pixel area) (pixels); higher = larger cells; conditions: 10 µM; 24 h; SM minimal medium
Method in brief: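 A Saccharomyces cerevisiae BY4741 community carrying four plasmids, each with a fluorescent marker and each complementing one auxotrophy, was exposed for 24 h to drug at a final 10 µM in SM medium in acoustically predosed 384-well plates. The overnight preculture (OD600 = 1.0) was diluted to OD600 = 0.3 before 70 µl was added per well. Cells were then fixed with paraformaldehyde, imaged by automated confocal microscopy and analysed in Harmony to derive mean cell pixel area per well, averaged over 3 replicates. Same SeMeCo high-content imaging drug screen: Selleck FDA-approved drugs at 10 µM, 24 h in SM medium, 384-well plates, 3 replicates.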

[2] = test system: Saccharomyces cerevisiae BY4741 SeMeCo community; test: z-score of prototroph abundance vs DMSO median; higher = larger share of this subpopulation than in DMSO controls; conditions: 10 µM; 24 h; SM minimal medium; subpopulation (auxotrophy): Prototroph
Method in brief: (§1)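 Four plasmids, each restoring a single auxotrophy and encoding a distinct fluorescent protein, were carried by a Saccharomyces cerevisiae BY4741 community. After overnight growth to OD600 1.0 and dilution to 0.3, 70 µl per well was grown for 24 h in minimal SM medium on 384-well plates acoustically predosed with library drugs at 10 µM final. Following paraformaldehyde fixation, automated confocal microscopy was used, with single-auxotroph fluorescent strains defining thresholds and autofluorescence correction. Subpopulation abundance was then scored as a z-score against the vehicle-well median.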

[3] = test system: Saccharomyces cerevisiae BY4741 SeMeCo community; test: z-score of subpopulation abundance vs DMSO median, subpopulation auxotrophic for M; higher = larger share of this subpopulation than in DMSO controls; conditions: 10 µM; 24 h; SM minimal medium; subpopulation (auxotrophy): M
Method in brief: as §1

[4] = test system: Saccharomyces cerevisiae BY4741 SeMeCo community; test: z-score of subpopulation abundance vs DMSO median, subpopulation auxotrophic for L; higher = larger share of this subpopulation than in DMSO controls; conditions: 10 µM; 24 h; SM minimal medium; subpopulation (auxotrophy): L
Method in brief: as §1

[5] = test system: Saccharomyces cerevisiae BY4741 SeMeCo community; test: z-score of subpopulation abundance vs DMSO median, subpopulation auxotrophic for U; higher = larger share of this subpopulation than in DMSO controls; conditions: 10 µM; 24 h; SM minimal medium; subpopulation (auxotrophy): U
Method in brief: as §1

[6] = test system: Saccharomyces cerevisiae BY4741 SeMeCo community; test: z-score of subpopulation abundance vs DMSO median, subpopulation auxotrophic for LU; higher = larger share of this subpopulation than in DMSO controls; conditions: 10 µM; 24 h; SM minimal medium; subpopulation (auxotrophy): LU
Method in brief: as §1

[7] = test system: Saccharomyces cerevisiae BY4741 SeMeCo community; test: z-score of subpopulation abundance vs DMSO median, subpopulation auxotrophic for LM; higher = larger share of this subpopulation than in DMSO controls; conditions: 10 µM; 24 h; SM minimal medium; subpopulation (auxotrophy): LM
Method in brief: as §1

[8] = test system: Saccharomyces cerevisiae BY4741 SeMeCo community; test: z-score of subpopulation abundance vs DMSO median, subpopulation auxotrophic for HM; higher = larger share of this subpopulation than in DMSO controls; conditions: 10 µM; 24 h; SM minimal medium; subpopulation (auxotrophy): HM
Method in brief: as §1

[9] = test system: Saccharomyces cerevisiae BY4741 SeMeCo community; test: z-score of subpopulation abundance vs DMSO median, subpopulation auxotrophic for HU; higher = larger share of this subpopulation than in DMSO controls; conditions: 10 µM; 24 h; SM minimal medium; subpopulation (auxotrophy): HU
Method in brief: as §1

[10] = test system: Saccharomyces cerevisiae BY4741 SeMeCo community; test: z-score of subpopulation abundance vs DMSO median, subpopulation auxotrophic for UM; higher = larger share of this subpopulation than in DMSO controls; conditions: 10 µM; 24 h; SM minimal medium; subpopulation (auxotrophy): UM
Method in brief: as §1

[11] = test system: Saccharomyces cerevisiae BY4741 SeMeCo community; test: z-score of subpopulation abundance vs DMSO median, subpopulation auxotrophic for HL; higher = larger share of this subpopulation than in DMSO controls; conditions: 10 µM; 24 h; SM minimal medium; subpopulation (auxotrophy): HL
Method in brief: as §1

[12] = test system: Saccharomyces cerevisiae BY4741 SeMeCo community; test: z-score of subpopulation abundance vs DMSO median, subpopulation auxotrophic for HLM; higher = larger share of this subpopulation than in DMSO controls; conditions: 10 µM; 24 h; SM minimal medium; subpopulation (auxotrophy): HLM
Method in brief: as §1

[13] = test system: Saccharomyces cerevisiae BY4741 SeMeCo community; test: z-score of subpopulation abundance vs DMSO median, subpopulation auxotrophic for HUM; higher = larger share of this subpopulation than in DMSO controls; conditions: 10 µM; 24 h; SM minimal medium; subpopulation (auxotrophy): HUM
Method in brief: as §1

[14] = test system: Saccharomyces cerevisiae BY4741 SeMeCo community; test: z-score of subpopulation abundance vs DMSO median, subpopulation auxotrophic for LUM; higher = larger share of this subpopulation than in DMSO controls; conditions: 10 µM; 24 h; SM minimal medium; subpopulation (auxotrophy): LUM
Method in brief: as §1

[15] = test system: Saccharomyces cerevisiae BY4741 SeMeCo community; test: z-score of subpopulation abundance vs DMSO median, subpopulation auxotrophic for HLUM; higher = larger share of this subpopulation than in DMSO controls; conditions: 10 µM; 24 h; SM minimal medium; subpopulation (auxotrophy): HLUM
Method in brief: as §1

[16] = test system: Saccharomyces cerevisiae BY4741 SeMeCo community; test: z-score of subpopulation abundance vs DMSO median, subpopulation auxotrophic for H; higher = larger share of this subpopulation than in DMSO controls; conditions: 10 µM; 24 h; SM minimal medium; subpopulation (auxotrophy): H
Method in brief: as §1

Row | Structure (SMILES) | mean cell size [1] | z-score of prototroph abundance [2] | z-score of subpopulation abundance [3] | z-score of subpopulation abundance [4] | z-score of subpopulation abundance [5] | z-score of subpopulation abundance [6] | z-score of subpopulation abundance [7] | z-score of subpopulation abundance [8] | z-score of subpopulation abundance [9] | z-score of subpopulation abundance [10] | z-score of subpopulation abundance [11] | z-score of subpopulation abundance [12] | z-score of subpopulation abundance [13] | z-score of subpopulation abundance [14] | z-score of subpopulation abundance [15] | z-score of subpopulation abundance [16]
1 | COc1ccc2c3c1O[C@H]1C[C@@H](O)C=C[C@@]31CCN(C)C2 [Galanthamine HBr] | 11.87 ± 0.11 | -0.57 | 1.78 | -0.44 | 0.01 | 0.01 | -0.06 | 0.96 | -0.13 | 1.03 | -0.01 | -0.5 | 0.61 | -0.14 | -0.98 | –
2 | CCCCOc1ccc(CC(=O)NO)cc1 [Bufexamac] | 12.53 ± 0.12 | – | -0.94 | -1.49 | 0.85 | -0.51 | -1.36 | -0.9 | – | – | – | – | -1.13 | -0.9 | – | -0.53
3 | Cc1cccc(C)c1NC(=O)C1CCCCN1C (centres undefined) [Mepivacaine] | – | -0.01 | 0.42 | -0.3 | 0.11 | -0.35 | 0.4 | -0.49 | -0.53 | – | -0.24 | -0.7 | – | 0.08 | -0.41 | -1.62
4 | CNCC[C@H](Oc1cccc2ccccc12)c1cccs1 [Duloxetine HCl] | – | 0.65 | 0.4 | -0.57 | – | -0.43 | -0.49 | 0 | – | 0.1 | -1.07 | -0.84 | -0.47 | -0.53 | – | -0.45
5 | CCCCCCCCCCCCCCCC[N+](C)(C)C [Cetrimonium Bromide (CTAB)] | 10.8 ± 0.24 | -15.6 | -4.82 | -1.79 | -1.73 | 3.88 | 3.5 | 10.1 | 12.8 | 12.1 | 10.9 | – | – | 20.6 | 29.4 | 9.21
6 | Nc1nc(N)nc(-c2cc(Cl)ccc2Cl)n1 [Irsogladine] | 12.2 ± 0.19 | – | -0.36 | -0.15 | -1.06 | -1.09 | 0.16 | -0.68 | -0.69 | -1.92 | -0.18 | – | -1.16 | -0.45 | -0.22 | -0.31
7 | COc1c(N2C[C@@H]3CCCN[C@@H]3C2)c(F)cc2c(=O)c(C(=O)O)cn(C3CC3)c12 [Moxifloxacin HCl] | – | – | 0.89 | 2.07 | -0.98 | -0.22 | 2.74 | 0.67 | -0.55 | -0.68 | 1.26 | – | 0.22 | 0.77 | 1.08 | 0.53
8 | COCCOC(=O)C1=C(C)NC(C)=C(C(=O)OC(C)C)C1c1cccc([N+](=O)[O-])c1 (centres undefined) [Nimodipine] | – | – | -0.26 | 0.55 | 0.32 | -0.12 | -0.2 | – | 0.19 | 0.69 | -0.61 | -0.43 | -0.42 | 0.35 | -0.14 | -0.5
9 | O=C1OCCN1/N=C/c1ccc([N+](=O)[O-])o1 [Furazolidone] | 13.1 ± 0.18 | 3.52 | 1.9 | 2.57 | -7.17 | -5.41 | 1.07 | 0.39 | -5.84 | -6.39 | 2.14 | – | -3.95 | -2.42 | -0.24 | 3.6
10 | COc1cccc(CCc2ccccc2OCC(CN(C)C)OC(=O)CCC(=O)O)c1 (centres undefined) [Sarpogrelate hydrochloride] | – | 0.79 | -0.54 | -0.31 | – | -0.09 | -0.29 | -0.54 | -0.27 | 0.14 | -0.5 | -0.89 | – | -0.21 | -0.48 | -0.59
11 | O=C1CC2(CCCC2)CC(=O)N1CCCCN1CCN(c2ncccn2)CC1 [Buspirone HCl] | 12.4 ± 0.25 | – | -1.82 | 0.76 | 0.5 | 1.78 | -0.34 | -0.83 | -0.07 | -1.32 | 0 | – | -0.84 | -0.12 | 0.74 | -0.72
12 | CC[C@H]1OC(=O)C[C@@H](O)[C@H](C)[C@@H](O[C@@H]2O[C@H](C)[C@@H](O[C@H]3C[C@@](C)(O)[C@@H](O)[C@H](C)O3)[C@H](N(C)C)[C@H]2O)[C@@H](CC=O)C[C@@H](C)C(=O)/C=C/C(C)=C/[C@@H]1CO[C@@H]1O[C@H](C)[C@@H](O)[C@@H](OC)[C@H]1OC [Tylosin] | 12.16 ± 0.07 | -1.25 | -0.28 | 1.29 | 0.25 | 0.45 | 1.45 | 0.74 | 0.26 | 0.88 | – | – | 1.06 | 1.17 | 0.01 | 2.22
13 | Cc1ncc([N+](=O)[O-])n1CCO [Metronidazole] | 12.4 ± 0.12 | 0.23 | 0.32 | – | -0.5 | -0.37 | 0.12 | -0.42 | -0.14 | -0.62 | -0.42 | -0.7 | 0.09 | -0.37 | 0.08 | 0.44
14 | CN1CCN2c3ncccc3Cc3ccccc3C2C1 (centres undefined) [Mirtazapine] | 12.38 ± 0.12 | 0.24 | 0.18 | -0.64 | 0.29 | -0.59 | -0.11 | -0.07 | 0.29 | 0.24 | -0.38 | – | 1.07 | – | -0.87 | -0.51
